The whole screen tested about 4,000 compounds, of which about 350 (8.8%) were called active. This is one part of a sample in which actives are shown more often than they occur.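 Rule for the calls: active = calcium fluorescence ratio at least three times the spread of buffer wells, meaning a non-specific response in parental cells; inactive = the rest.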
Assay: nonspecific Ca2+ signal without MrgX1 expression – cell-based, Fluo-4 calcium flux, duplicate, agonist mode, counter-screen for MrgX1 agonist project, primary screen (AID 624115)
Conditions: parental HEK293, Fluo-4 calcium fluorescence (FDSS), at 10 µM; stronger effect = higher value

Row | Compound | fluorescence ratio F(max-min)/F0
1 | CCCCC(=O)N/N=C/c1c(O)n(CC)c(=S)n(CC)c1=O | 78.9 (active)
2 | C=CCN1C(=O)C2(C(C(=O)OCC)=C(N)Oc3c2c(=O)oc2ccccc32)c2ccccc21 (stereo not given) | inactive
3 | CCCCCn1c(=O)c(C(=O)NCc2ccccc2)c(O)c2ccccc21 | inactive
4 | O=C(CCN1CCCCC1)NCC(=O)Nc1ccc(Br)cc1C(=O)c1ccccc1 | inactive
5 | COc1ccc(S(=O)(=O)NCc2ccc(C(=O)N3CCC4(CC3)OCCO4)cc2)cc1 | inactive
